Our source for the growth values is PubChem BioAssay (NCI).

This assay relates to MDA-MB-468 breast. Nature of the assay: NCI-60 one-dose screen, 48 h (100 = growth as untreated, 0 = no growth, -100 = all killed). Particulars: 10 µM unless noted.

“And” between values parts separate entries of the source, which are not always exact repeats. Equal entries are not always repeated. This is part of a sample that, as a whole, favours compounds with a hit. Of some 83,000 tested, about 20% had one in any assay.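 Activity criterion: percent growth below 10, measured after cells in 96-well plates were exposed to a single compound concentration for 48 hours.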 A number with no mark means an inactive call. The source made the active and inactive calls.

Turning to `N#CSc1c[nH]c2ccc(/C=C/C(=O)/C=C(O)/C=C/c3ccc4[nH]cc(SC#N)c4c3)cc12`, the growth is -8.53% (active).
As for `CCN(CC)CCCNC(=O)c1ccc(N)cc1`, the figure is 86.2%; as for `COc1ccc2c(c1)/C(=C\c1sc(=S)[nH]c1O)C(C(=O)O)=N2`, 98.2%.
In the case of `CCOC(=O)c1c2c(n3ccc(NC(=O)CCN4CCOCC4)cc13)C(=O)c1ncccc1C2=O`, the growth is 49.7%.
Regarding `O/N=C/c1ccc(O)cc1O`, the growth was 121%.
As for `NC(N)=Nc1ccc(Nc2cccc(Nc3ccc(Cl)c(C(F)(F)F)c3)c2)cn1`, the growth is -7.19% (active).
As for `C(=C\c1cn(-c2ccccc2)nc1-c1ccccc1)/c1nnc(-c2c[nH]c3ccccc23)o1`, the growth is 87.1%.
`CCCN1CN2C(=O)N3CN(CCC)CN4C(=S)N(C1)C2C34` (stereo not given): the growth is 107%.
As for `Nc1ncnc2c1N=C(c1ccc(Cl)cc1)CC(c1cccc(Nc3ccnc4cc(Cl)ccc34)c1)N2` (stereo not given), the figure is 75%.
The result for `CC(C)(C)c1ccc(Cn2c(-c3nonc3N)nc3ccccc32)cc1` reads 47.6%; that for `O=C(Nc1ccc(Cl)cc1F)c1cc(Br)ccc1O`, 0.453% (active); that for `COc1cc(C(=O)c2cc3c(cc2C)OCO3)cc(OC)c1OC`, 27.6%.
As for `CN(C)c1ccc(C(=NO)c2ccc(N(C)C)cc2)cc1`, the figure is -0.198% (active).
As for `COc1ccc(-c2cc(C(=O)N3N=C(c4ccc(N)cc4)CC3c3ccccc3)c3ccccc3n2)cc1` (stereo not given), the growth is 29.3%.
In the case of `CCc1c(C)c2cc3c(c(C)c2oc1=O)OCC(=O)N3`, the growth is 69.4%.
As to `CN1CCN(Cc2ccc(C(=O)Nc3cncc(C#Cc4cnc(N)c5ccccc45)c3)cc2C(F)(F)F)CC1`, the growth was -61.9% (active).
As for `COC(=O)c1ccc(NC(N)=NCC(C)(C)COc2ccc(C(F)(F)F)cc2)nc1`, the figure is 17.1%; as for `Cc1cccc[n+]1C1c2ccccc2-c2ccccc21`, 68.5%; as for `CCOC(=O)c1cnn(CC(O)CC)c1NC(=O)NCc1ccccc1C(F)(F)F` (stereo not given), 106%.
In the case of `Fc1ccc(Nc2nc3nonc3nc2Nc2ccc(F)cc2)cc1`, the growth is -4.42% (active).
As for `Brc1cccc(-c2nc(-c3ccc4c(c3)OCCO4)co2)c1`, the figure is 34.9% [25 µM]; as for `Cc1ccc(C)c2c1C(=O)OC2=O`, 110%; as for `O=Cc1c(OCc2cnnn2CC(=O)Nc2ccc(Br)cc2)ccc2ccccc12`, 95.6%.
Turning to `C=CC(=O)NCCOc1cccc(Nc2cc(NCCCNC(=O)C3CCC3)c(Br)cn2)c1`, the growth is -59.5% (active).
As for `c1ccc([P+](c2ccccc2)(c2ccccc2)c2ccc3c4ccc([P+](c5ccccc5)(c5ccccc5)c5ccccc5)c5cccc(c6cccc2c63)c54)cc1`, the figure is -10.9% (active); as for `CCCc1cc(=O)oc2c3c(c4c(c12)OC(C)(C)CC4)OC(C)[C@H](C)[C@@H]3O` (stereo not given in full), 108%; as for `COc1cc(NC(=O)c2cccc(-c3cc(=O)c4c(O)c(OC)c(OC)cc4o3)c2)cc(OC)c1OC`, 59.9%.
The result for `O=C1CCn2c1c(O)c1ccccc1c2=O` reads 105%; that for `C=CCn1c(SCC(=O)Nc2cccc(C(=O)/C=C/c3ccc(Br)cc3)c2)nc2ccccc2c1=O`, 99.6%.
As for `CN(CCCN(C)CCC1CCCCC1)CCC1CCCCC1`, the figure is -76.1% (active); as for `Br/C(=N\Nc1nn[nH]n1)c1ccccc1`, 104%; as for `O=C(Nc1ccc(CN2CCOCC2)c(C(F)(F)F)c1)c1nc2ccc3[nH]ncc3c2c2c1CCCC2`, 97.2%.
As to `CCN(CC)c1ccc(N=O)cc1`, the growth was 23.7%.
As for `S=c1ccc2ccccc2[nH]1`, the figure is 98% and 116%; as for `CNC(=O)c1cc(Oc2ccc3nc(NC(=O)Nc4ccc(Cl)c(C(F)(F)F)c4)sc3c2)ccn1`, -5.09% (active).
The result for `COc1cc2c(c(OC)c1OC)CCC(c1cccc(NC(=O)c3cccc(Cl)c3)c1)O2` (stereo not given) reads 60.2%; that for `CC(=O)c1sc2sc(C(C)=O)c(C)c2c1C`, 61.4%.
The result for `C=CCSC1=NC2C(N(CC)C(=O)N2CC)N1/N=C/C=C/c1ccccc1OC` (stereo not given) reads 29.6%; that for `NNC(=O)N/N=C1\C(=O)N(c2nccs2)C(=O)C(=O)C1c1nc2ccccc2s1` (stereo not given), 106%; that for `CCOC(=O)c1nnn(-c2no[n+]([O-])c2-c2ccc(OC)cc2)c1COc1cccc2cccnc12`, 33.6%.
With `Oc1[nH]c2ccc(Cl)cc2c1/C=c1/ccc2c(c1)N=C(c1ccc(C(F)(F)F)cc1)N=2`, the growth was 52.5%.
The result for `CC(=O)Nc1ccc(O)cc1` reads 105% and 111%; that for `Cc1ccc(S(=O)(=O)Nc2nc3ccccc3nc2Nc2ccc3nsnc3c2)cc1`, 27.4% and 35.8%; that for `N#CC1=C(N)n2nc(-c3ccncc3)nc2NC1c1cccc2ccccc12` (stereo not given), 76.1%.
The result for `COc1ccc(/C=N/NC(N)=S)c(OC)n1` reads 86.4%; that for `COc1cc(C=Nc2oc(-c3ccccc3)c(-c3ccccc3)c2C#N)cc(CN2CCCCC2)c1O`, 95.6%; that for `CS(=O)(=O)OC1CC(n2ccc(=O)[nH]c2=O)OC1COC(c1ccccc1)(c1ccccc1)c1ccccc1` (stereo not given), 110%.
As for `CS(=O)(=O)c1c(Nc2ccccc2)n[nH]c1N`, the figure is 110%.
For `COc1cc(-c2nn(C(C)(C)C)cc2-c2ccnc(NCCCNS(=O)(=O)c3ccc(C)cc3)n2)ccc1Cl`, the growth was 79%.
As for `CC1=CC(C)(C)NC(=S)N1c1ccc(Cl)cc1`, the figure is 97.6% and 105%; as for `O=Nc1ccc(NC(=O)Nc2ccc([N+](=O)[O-])cc2)cc1`, 96%.
Take `CCN(CC)CCNC(=O)C(Cl)=C1C(Cl)=C(Cl)C(Cl)=C1Cl`: the growth is 75.8%.
As for `NC(=O)c1cc(I)ccc1NC(=O)/C=C/c1ccccc1Cl`, the figure is 17.3%; as for `Oc1cccc(Nc2nccc(-c3ccc4ccccc4c3)n2)c1`, 15.6%.
With `COc1cccc(-c2nc3sccn3c2-c2ccnc(NCCN3CCCN(C)S3(=O)=O)n2)c1`, the growth is 75.6%.
In the case of `COC(=O)CCC/C=C\C[C@H]1C=CC(=O)/C1=C/C[C@@H](O)CCc1cccc(C(F)(F)F)c1`, the growth is -14.5% (active).
As for `Cc1ccccc1N=C(N)Nc1ccccc1C` (tested in a mixture with another compound), the figure is 87.1%; as for `N#CC(Cc1cccc2ccccc12)c1cc2ccccc2[nH]1` (stereo not given), 93.2%; as for `Cc1ccc(-c2ccc(/C=C(\C#N)c3nc(-c4ccco4)cs3)o2)cc1`, -45.8% (active).
As for `CN(C)CCN(C)c1ccc2ncc(C#Cc3cncc(C(=O)Nc4ccc(CN5CCN(C)CC5)c(C(F)(F)F)c4)c3)n2n1`, the figure is 84.8%.
As for `Cc1ccc(S(=O)(=O)Nc2sccc2-c2nc(-c3ccccc3)no2)cc1`, the figure is 97.7%; as for `CCN(CC)C(=O)C[N+](C)(C)CCOC(c1ccccc1)c1ccccc1`, 109%; as for `Cn1c(=O)c2c(nc(NC3=NS(=O)(=O)c4ccccc43)n2CC(=O)N2CCc3ccccc32)n(C)c1=O`, 102%.
For `O=C1CC2(CCOCC2)Oc2ncccc21`, the growth was 30.4%.
As for `COc1ccc(/C=N/Nc2nc(Nc3ccccc3)nc(Nc3ccc(S(N)(=O)=O)cc3)n2)cc1`, the figure is 76.3%.
As for `COc1cccc(-c2nc3sccn3c2-c2ccnc(NCCCNS(=O)(=O)c3ccc(F)cc3)c2)c1`, the figure is 13.3%; as for `Cn1c2ccccc2c2c3c(c4c5cccnc5[nH]c4c21)C(=O)N(O)C3=O`, 0.0154% (active).
The result for `O=C1/C(=N/O)CCc2ccccc21` reads 109%.
Consider `C=CCn1c(SCC(=O)Nc2ccc(C(=O)/C=C/c3ccc(Cl)cc3)cc2)nnc1-c1ccc(Br)cc1`, for which the growth is 79.1%.
For the compound `CC(C)=CCC[C@H](C)c1ccc(C)c2c1OCN(CCO)C2`, the growth was 82.5%.
For `C#CCO[C@H]1CC(CC#C)(CC#C)C(=O)[C@@H]2[C@H]1[C@H]1C[C@@H]3[C@@]4(C)CCC[C@@](C)(C(=O)OC)[C@@H]4CC[C@@]23C=C1C(C)C`, the growth was 94.7%.
The result for `C=CC(=O)Nc1cccc(Nc2nc(Nc3ccc(N4CCN(C(C)=O)CC4)cc3OC)ncc2C(F)(F)F)c1` reads -48.8% (active); that for `C#Cc1nc(C(=O)NCCC(=O)Nc2ccc(NC(=O)c3ccc(/C=C/C(=O)c4nccn4C)cc3)cc2)cs1`, 20.6%; that for `O=C1c2cccnc2C(=O)c2c1c(C(=O)OCCN1CCOCC1)c1ccccn21`, -2.61% (active).
As for `O=C(Cc1ccc(NC(=O)c2cccc(Cl)c2)cc1)NCc1ccccc1`, the figure is 39%; as for `Cc1c(C(=O)/C=C/c2csc3ccccc23)[n+](=O)c2ccccc2n1[O-]`, -16.5% (active); as for `CCCC1OC(c2ccc(C(C)C)cc2)OCC1CC` (stereo not given), 97.6%.
The result for `CCCCCOC(=O)c1ccc(NC(=O)CNCC(C)C)cc1` reads 102%; that for `O=C(CSc1nc2ccccc2c(=O)n1-c1ccccc1)Nc1cccc(C(=O)/C=C/c2ccccc2Cl)c1`, 113%; that for `N#Cc1c(N)nnn1Cc1cc(=O)oc2c1ccc1ccccc12`, 106%.
As to `Cc1ccc2c(c1)C(C)Cc1c(ncnc1-n1cnc3cc(C)ccc31)N2C` (stereo not given), the growth was 9.76% (active).
Take `COc1cc(/C=C/C(=O)/C=C/c2ccc(-n3ccnc3C)cc2)ccc1O`: the growth is 24.4%.
As for `O=C1NC(=S)NC(=O)C1=Cc1cn(Cc2cn(Cc3cccc4ccccc34)nn2)c2ccccc12`, the figure is 94.9%.
As for `O=S(=O)(c1ccccc1)n1ccc(-c2ccc3c(c2)CCO3)n1`, the figure is 42.4%.
On to `C/C(=N\Nc1ccccc1)c1ccc(NC2=CC(=O)c3ccccc3C2=O)cc1`, for which the growth is 35.7%.
